Measured values: article PMC5540273 (PLoS ONE, 2017)

The compounds below were run on PAK4. Conditions: concentration: 1 μM, replicates: in singlicate; n = 1.
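Further: KINOMEscan kinase panel screen.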

| SMILES | %Inh [%] |
| --- | --- |
| CCn1c(-c2ccoc2)nc2cnccc21 [SB-733887] | 0 |
| CCS(=O)c1ccc(-c2coc3ccc(-c4nnc(C)o4)cc23)cc1 (centres unmarked) | 0 |
| Nc1ncnc2c1ncn2-c1ccc(Cl)cc1 [AH2635] | 0 |
| O=c1cc(N2CCOCC2)nc2n(Cc3ccc(F)c(Cl)c3)ccn12 [GSK2297099] | 0 |
| COc1ccc(CNC(=O)NC2CCN(c3ccnc(Nc4ccc(F)cc4)n3)C2)cc1 (centres unmarked) [GSK1379706] | 0 |
| COc1cc(Nc2ccnc3ccc(C(F)(F)F)cc23)cc(OC)c1OC [GW577382] | 4 |
| O=C(Nc1n[nH]c2nc(-c3ccccc3)c(Br)cc12)C1CC1 [SB-708998] | 0 |
| Nc1n[nH]c2nnc(-c3ccccc3)c(-c3ccccc3)c12 [GW554060] | 0 |
| CCc1nc(-c2cccc(C)c2)c(-c2ccncc2)s1 | 15 |
| O=C(NCCNc1ccnc(Nc2ccc(F)cc2)n1)Nc1ccc2c(c1)OCO2 [GSK1379882] | 0 |
| Fc1cccc(CSc2nnc(-c3ccc4c(c3)CCO4)o2)c1 | 23 |
| Cn1c(=O)c(F)c(Nc2ccc(I)cc2F)c2c(=O)n(OC[C@H](O)CO)cnc21 | 8 |
| COc1cc(Nc2nccc(N3CCC(NC(=O)C4COc5ccccc5O4)C3)n2)cc(OC)c1OC (centres unmarked) [GSK1379761] | 0 |
| CCC(=O)c1c(-c2ccccc2)c2cc(Cl)ccc2c(=O)n1Cc1cc(S(C)(=O)=O)n(CCC(C)(C)O)n1 | 6 |
| Nc1ncnc2c1ncn2-c1cccc(F)c1 [SKF-97560] | 5 |
| CCCNC(=O)Nc1ccc(Oc2ncnc3ccn(C)c23)cc1 | 0 |
| COc1ccc(Nc2nccc(N3CCC(NS(=O)(=O)c4ccc(NC(C)=O)cc4)C3)n2)cc1 (centres unmarked) [GSK1379729] | 0 |
| COc1cc2ncn(-c3cc(OCc4ccncc4Br)c(C(N)=O)s3)c2cc1OC [GW854278] | 8 |
| CN1C(=O)C(Nc2cc(Cl)c(O)c(Cl)c2)=C(c2ccc(Cl)cc2)C1=O [SB-404321] | 34 |

| SMILES | %Inh [%] |
| --- | --- |
| CCC(=O)c1c(-c2ccccc2)c2cc(Cl)ccc2c(=O)n1Cc1cc(S(C)(=O)=O)n(CC(F)F)n1 | 0 |
| O=C1NC(=O)C(c2ccccc2)=C1Nc1cccc(O)c1 [SB-390534] | 0 |
| Cc1cccc(-c2cc(-c3c[nH]nc3-c3ccccn3)ccn2)c1 [GW679395] | 0 |
| Nc1nc(N)c2nc(-c3ccccc3)[nH]c2n1 [SKF-12778] | 13 |
| COc1ccc(-n2cnc3c(N)ncnc32)cc1 [SKF-97236] | 0 |
| COc1cccc(-n2cnc3c(N)ncnc32)c1 [SKF-97416] | 18 |
| FC(F)(F)c1ccc(-c2ncn(CCCN3CCOCC3)c2-c2ccncc2)cc1 [SB-217780] | 21 |
| Cc1nnc(-c2ccc3ncn(-c4ccc(S(C)=O)cc4)c3c2)o1 (centres unmarked) | 2 |
| COC(=O)c1c(-c2ccccc2)c2cc(Br)ccc2c(=O)n1Cc1ccc(NC(=O)CCC(=O)O)cc1 | 2 |
| Cl.c1ccc(Cn2cnc3cc(Nc4ncnc5ccccc45)ccc32)cc1 [GW272142] | 0 |
| Cc1ccc(-c2ccc3c(ccc4sc5c(c43)NC[C@@H](C)N=C5N(C)C)n2)cn1 | 0 |
| CN1C(=O)C(Nc2ccccc2)=C(c2ccccc2)C1=O [SB-300079] | 0 |
| COc1cc2nccc(Nc3ccc(OCc4ccc(NC(C)=O)cc4)cc3)c2cc1OC.Cl [GW440135] | 9 |
| COc1cc2ncn(-c3cc(OCCCc4ccccc4)c(C(N)=O)s3)c2cc1OC [GSK205189] | 0 |
| Cc1nnc(-c2ccc(C)c(-c3ccc(C(=O)O)cc3)c2)o1 [GW608005] | 0 |
| O=C(Nc1n[nH]c2cc(-c3ccccc3F)ccc12)C1CC1 [SB-733371] | 0 |
| CCC(=O)c1c(-c2ccccc2)c2cc(Cl)ccc2c(=O)n1Cc1cc(C(=O)NC2CC2)n(C)n1 | 0 |
| CCC(=O)c1c(-c2ccccc2)c2cc(Cl)ccc2c(=O)n1Cc1ccc(C(=O)O)cc1 | 0 |

Each compound was assayed on PAK6. Conditions: concentration: 1 μM, replicates: in singlicate; n = 1.

| SMILES | %Inh [%] |
| --- | --- |
| CCn1c(-c2ccoc2)nc2cnccc21 [SB-733887] | 0 |
| CCS(=O)c1ccc(-c2coc3ccc(-c4nnc(C)o4)cc23)cc1 (centres unmarked) | 20 |
| Nc1ncnc2c1ncn2-c1ccc(Cl)cc1 [AH2635] | 0 |
| O=c1cc(N2CCOCC2)nc2n(Cc3ccc(F)c(Cl)c3)ccn12 [GSK2297099] | 13 |
| COc1ccc(CNC(=O)NC2CCN(c3ccnc(Nc4ccc(F)cc4)n3)C2)cc1 (centres unmarked) [GSK1379706] | 0 |
| COc1cc(Nc2ccnc3ccc(C(F)(F)F)cc23)cc(OC)c1OC [GW577382] | 0 |
| O=C(Nc1n[nH]c2nc(-c3ccccc3)c(Br)cc12)C1CC1 [SB-708998] | 0 |
| Nc1n[nH]c2nnc(-c3ccccc3)c(-c3ccccc3)c12 [GW554060] | 0 |
| CCc1nc(-c2cccc(C)c2)c(-c2ccncc2)s1 | 3 |
| O=C(NCCNc1ccnc(Nc2ccc(F)cc2)n1)Nc1ccc2c(c1)OCO2 [GSK1379882] | 12 |
| Fc1cccc(CSc2nnc(-c3ccc4c(c3)CCO4)o2)c1 | 35 |
| Cn1c(=O)c(F)c(Nc2ccc(I)cc2F)c2c(=O)n(OC[C@H](O)CO)cnc21 | 20 |
| COc1cc(Nc2nccc(N3CCC(NC(=O)C4COc5ccccc5O4)C3)n2)cc(OC)c1OC (centres unmarked) [GSK1379761] | 0 |
| CCC(=O)c1c(-c2ccccc2)c2cc(Cl)ccc2c(=O)n1Cc1cc(S(C)(=O)=O)n(CCC(C)(C)O)n1 | 0 |
| Nc1ncnc2c1ncn2-c1cccc(F)c1 [SKF-97560] | 12 |
| CCCNC(=O)Nc1ccc(Oc2ncnc3ccn(C)c23)cc1 | 12 |
| COc1ccc(Nc2nccc(N3CCC(NS(=O)(=O)c4ccc(NC(C)=O)cc4)C3)n2)cc1 (centres unmarked) [GSK1379729] | 0 |
| COc1cc2ncn(-c3cc(OCc4ccncc4Br)c(C(N)=O)s3)c2cc1OC [GW854278] | 12 |
| CN1C(=O)C(Nc2cc(Cl)c(O)c(Cl)c2)=C(c2ccc(Cl)cc2)C1=O [SB-404321] | 0 |

| SMILES | %Inh [%] |
| --- | --- |
| CCC(=O)c1c(-c2ccccc2)c2cc(Cl)ccc2c(=O)n1Cc1cc(S(C)(=O)=O)n(CC(F)F)n1 | 0 |
| O=C1NC(=O)C(c2ccccc2)=C1Nc1cccc(O)c1 [SB-390534] | 0 |
| Cc1cccc(-c2cc(-c3c[nH]nc3-c3ccccn3)ccn2)c1 [GW679395] | 0 |
| Nc1nc(N)c2nc(-c3ccccc3)[nH]c2n1 [SKF-12778] | 0 |
| COc1ccc(-n2cnc3c(N)ncnc32)cc1 [SKF-97236] | 16 |
| COc1cccc(-n2cnc3c(N)ncnc32)c1 [SKF-97416] | 18 |
| FC(F)(F)c1ccc(-c2ncn(CCCN3CCOCC3)c2-c2ccncc2)cc1 [SB-217780] | 17 |
| Cc1nnc(-c2ccc3ncn(-c4ccc(S(C)=O)cc4)c3c2)o1 (centres unmarked) | 4 |
| COC(=O)c1c(-c2ccccc2)c2cc(Br)ccc2c(=O)n1Cc1ccc(NC(=O)CCC(=O)O)cc1 | 18 |
| Cl.c1ccc(Cn2cnc3cc(Nc4ncnc5ccccc45)ccc32)cc1 [GW272142] | 58 |
| Cc1ccc(-c2ccc3c(ccc4sc5c(c43)NC[C@@H](C)N=C5N(C)C)n2)cn1 | 0 |
| CN1C(=O)C(Nc2ccccc2)=C(c2ccccc2)C1=O [SB-300079] | 0 |
| COc1cc2nccc(Nc3ccc(OCc4ccc(NC(C)=O)cc4)cc3)c2cc1OC.Cl [GW440135] | 0 |
| COc1cc2ncn(-c3cc(OCCCc4ccccc4)c(C(N)=O)s3)c2cc1OC [GSK205189] | 0 |
| Cc1nnc(-c2ccc(C)c(-c3ccc(C(=O)O)cc3)c2)o1 [GW608005] | 0 |
| O=C(Nc1n[nH]c2cc(-c3ccccc3F)ccc12)C1CC1 [SB-733371] | 0 |
| CCC(=O)c1c(-c2ccccc2)c2cc(Cl)ccc2c(=O)n1Cc1cc(C(=O)NC2CC2)n(C)n1 | 4 |
| CCC(=O)c1c(-c2ccccc2)c2cc(Cl)ccc2c(=O)n1Cc1ccc(C(=O)O)cc1 | 0 |
